Only some compounds are listed: those with a hit (about 2.9% of all), similar ones and a draw of the others.
HIF-2a block – inhibitors of HIF-2a | AID 624352 | 786-0 RCC cells HIF-2a reporter, luciferase luminescence, overnight | inhibition, % at 18.8 µM | 360,000 compounds, 0.72% hits;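 active = inhibition of the luminescence signal of 40% or more relative to plate controls, in a single-dose primary screen at 18.75 µM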
Peg3 prom inh – Peg3 promoter activity inhibition; inhibition, % at 20 µM; HeLa PEG-Prom luciferase reporter, luminescence, overnight; 360,000 compounds, 1.7% hits;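 active = inhibition of at least 50% at 20 µM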
Shn3 3UTR inh – inhibitors of Schnurri-3 3'UTR reporter in osteoblasts; Clone20 osteoblast Shn3 3'UTR firefly luciferase, 24 h; inhibition, % at 12.5 µM; 360,000 compounds, 0.52% hits; AID 588674;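 active = mean inhibition of at least 75% with every replicate also reaching 75%; inconclusive = mean inhibition at least 75% but some replicate below; inactive = mean inhibition below 75%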;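 also: 0% = median of neutral control wells and 100% = pilot-screen positive control compound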
EBV LMP1 NFkB – Epstein-Barr LMP1 NF-kappaB reporter inhibition; inhibition, % at 12.5 µM; 350,000 compounds, 0.69% hits; LMP1-induced NF-kappaB luciferase reporter cells, luminescence; in the data active = inhibition above about 41%; inconclusive = no clear call, values can overlap the other calls;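 also: 0% = neutral control wells and 100% = reference inhibitor control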
CF NFkB inh – inhibitors of cystic fibrosis induced NF-kB | KKLEB NF-kB-GFP reporter, PAF-induced, GFP fluorescence overnight | inhibition, % at 5 µM | 360,000 compounds, 0.86% hits | AID 588850;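 active = at least 50% inhibition at 5 µM, scaled per plate between neutral and stimulator controls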;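 also: PAF is a Pseudomonas aeruginosa culture filtrate used as stimulus; plate controls were PAF-stimulated DMSO wells for no effect and unstimulated DMSO wells for full effect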
KKLEB tox – counter-screen for CF NF-kB inhibitors: cytotoxicity; activity change (cytotoxicity), % at 5 µM; 360,000 compounds, 0.36% hits; KKLEB CF airway cells viability, ATPlite luminescence, overnight; active compounds read low; cells stimulated with P. aeruginosa culture filtrate;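 active = corrected activity change at or below -50% at 5 µM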
* hit, by the source's call; ? = inconclusive; · = no result given; ! = not confirmed by another sample.

SMILES	HIF-2a block	Peg3 prom inh	Shn3 3UTR inh	EBV LMP1 NFkB	CF NFkB inh	KKLEB tox
Cc1cc(C(=O)COC(=O)c2ccc[nH]c2=O)c(C)n1-c1ccc(F)cc1	20.5	3.2	-22.3	22.2	-2.7	-9.1
C=CCC[C@H](Cc1ccc(F)cc1)C(=O)OC[C@@H](Cc1c[nH]c2ccccc12)NC(=O)[C@H](CC=C)CC(=O)NCCO	3.0	18.5	12.8	-2.3	0.2	-7.8
CCCCCCSC1=C(C#N)C(c2ccc(C)o2)CC(=O)N1 (stereo unspecified)	11.3	23.2	-15.2	5.9	10.3	0.9
O=C1OCC2=C1C(c1ccc(F)cc1)c1cc3c(cc1N2)OCO3 (stereo unspecified)	12.1	0.5	28.0	-4.1	59.0*	-18.3
COc1ccc(S(=O)(=O)N2CCCCC2)cc1NC(=O)CN(Cc1ccco1)Cc1ccco1	15.0	53.9*	76.7	3.9	2.1	15.7
CC[C@]12c3[nH]c4cc(CCC(=O)N(C)C)ccc4c3CCN1C(=O)[C@@H](CC(=O)NCCN1CCOCC1)C[C@@H]2C(=O)N1CCN(C(=O)c2ccco2)CC1	6.8	-3.6	-7.1	-1.0	-16.1	9.8
CCOc1cc(S(=O)(=O)N(Cc2ccccc2)Cc2ccccc2)c(OCC)cc1-n1cnnn1	19.6	7.8	22.8	6.4	1.0	5.1
C=CCNC(=O)CSc1nnc(-c2ccccc2Br)n1-c1cccc(C(F)(F)F)c1	0.3	51.9*	-1.7	2.1	5.0	8.5
CN1C(=O)N(C)c2ccc(C=O)c3cccc1c23	12.3	34.5	22.9	85.7*	-67.7	-8.7
CCCOc1ccc(C(CC(=O)O)NC(=O)c2sc3ccccc3c2Cl)cc1 (stereo unspecified)	9.4	-6.5	-10.1	-6.4	-7.4	-3.6
CN(Cc1ccccc1Cl)C(=O)CNC(=O)C12CC3CC(CC(C3)C1)C2	-3.0	-0.4	26.1	-2.7	7.1	1.9
CC1(C)CC(NC(=O)c2ccc(Cl)c(S(=O)(=O)N(Cc3ccccc3)c3ccccc3)c2)CC(C)(C)N1	0.6	106.9*	-3.9	-25.3	13.4	-8.5
CN(C)CC(O)CN(c1ccccc1)c1ccccc1 (stereo unspecified)	7.5	-23.4	-6.6	·	15.8	-10.3
Cc1cn([C@@H](CCCCNC(=O)OC(C)(C)C)C(=O)NCCCCCCCCCCC(=O)N2CCN(C(=O)OC(C)(C)C)CC2)nn1	4.8	84.5*	90.2*	7.9	4.9	-3.6
CCCN1C(=O)S/C(=C\c2ccc(N3CCOCC3)o2)C1=O	-177.9	-169.2	89.2*	-1.5	-7.3	12.3
COc1cccc(Nc2nc(C(N)Cc3ccc(Cl)cc3)cs2)n1 (stereo unspecified)	12.0	98.6*	-15.2	·	15.3	-13.6
Cc1csc(NC(=O)NCC2CCCC(CNC(=O)Nc3nc(C)cs3)C2)n1 (stereo unspecified)	-120.9	-134.3	-27.0	2.7	14.5	-7.0
COC1=CC(=O)C=C(OC)C1=O	6.3	102.3*	97.3*	82.6*	24.1	-9.2
NC(=O)OCC(COC(N)=O)c1ccccc1	-6.4	-4.0	-2.5	68.5*!	4.3	-10.2
Cc1cc(C)cc(OCC(=O)Nc2cccc(-c3nnc(-c4ccco4)o3)c2)c1	-101.9	58.2*	0.2	13.7	-43.6	-9.8
CC(Oc1ccc(Cl)cc1Cl)C(=O)N/N=C1\CCCc2ccccc21 (stereo unspecified)	-17.4	13.2	11.2	-1.4	-1.8	7.0
O=C(CSc1nnc(-c2ccccc2O)n1-c1ccccc1)Nc1cccc(C(=O)O)c1	24.2	18.6	-13.5	5.8	19.8	-1.4
O=C(C[C@H]1C[C@H](C(=O)N2CCOCC2)[C@@]2(CCC3CCCC3)c3[nH]c4cc(-c5ccco5)ccc4c3CCN2C1=O)NCCN1CCOCC1	-5.8	27.2	-2.8	6.6	17.7	0.7
Cc1nc(SCC(O)CO)c([N+](=O)[O-])[nH]1 (stereo unspecified)	-0.5	2.1	19.5	-16.1	-7.8	-10.0
COC(=O)Cn1ncc2c(C)n(Cc3ccccc3)c(C)c2c1=O	-196.7	-33.6	-43.0	68.5*	1.9	-6.8
SMILES	HIF-2a block	Peg3 prom inh	Shn3 3UTR inh	EBV LMP1 NFkB	CF NFkB inh	KKLEB tox
CCCC(=O)C1=C(O)C(C(=O)OC)C(C)(C)CC1=Nc1ccc(C)cc1 (stereo unspecified)	18.5	13.2	7.9	2.7	-0.9	-5.2
COc1ccc(OCC(=O)Nc2cccc(NC(=O)COc3ccc(OC)cc3)n2)cc1	-74.0	-117.5	-37.3	-9.6	48.7	-62.9*
CCOc1ccc(NC2=C(OC)C(=O)c3ccccc3C2=O)cc1	-144.0	-109.6	-28.2	-4.7	32.2	0.1
CC1(C(=O)Nc2cccc(C(F)(F)F)c2)Cc2c(-c3cccc(C(N)=O)c3)ccnc2O1 (stereo unspecified)	14.7	32.1	33.4	·	-29.0	-5.4
Cc1ccc(C(=O)N/C(=C/c2ccc(-c3ccc([N+](=O)[O-])cc3)o2)C(=O)NCCCN(C)C)cc1	-8.3	109.2*	-11.4	-7.9	-0.8	-10.5
CCCCCc1cc(=O)oc2c(C(CCN3CCCCC3)c3ccc(OC)cc3)c(OC)cc(OC)c12 (stereo unspecified)	-1.1	102.3*	31.4	-3.8	52.9*	-55.5*
O=C(Nc1ccnn1C1CCN(C(=O)c2cccc(Cl)c2)CC1)C1CC1	-47.5	-41.3	-10.0	7.4	-19.3	14.8
C=CCC[C@@H](Cc1ccc(F)cc1)C(=O)OC[C@@H](Cc1c[nH]c2ccccc12)NC(=O)[C@H](CC=C)CC(=O)N(CCO)Cc1ccccc1	5.7	52.3*	49.9	8.9	27.2	-1.6
CCOC(=O)CSCC(NC(=O)OC(C)(C)C)C(=O)OCC (stereo unspecified)	41.3*	7.0	4.4	6.5	2.8	0.9
O=C(NC1CC2CCC(C1)N2Cc1nnnn1Cc1ccco1)NC12CC3CC(CC(C3)C1)C2 (stereo unspecified)	21.1	7.7	-3.6	8.0	1.7	4.2
CN(C)c1ccc(C(=O)c2ccc(N(C)C)c3ccccc23)cc1	-179.5	-218.3	2.8	-5.5	54.9*	-2.1
CC(=O)c1nn(-c2cccc(Br)c2)cc1C(=O)c1ccc(Cl)cc1	-13.2	-21.2	28.1	-1.1	6.2	-7.4
Cc1c(C(=O)NCC2CCCO2)oc2ccc(S(=O)(=O)N3CCCCC3)cc12 (stereo unspecified)	4.2	15.1	0.8	-5.7	10.6	2.1
O=C1N[C@@H](Cc2ccccc2)C(=O)N1CCN1CCOCC1	7.9	4.3	-19.9	-2.0	-11.8	-6.0
N=c1sc2ccccc2n1-c1ccccc1	-13.3	21.6	6.9	5.7	2.2	0.1
Cn1c(-c2ccccc2)cc(=O)cc1-c1ccccc1	4.1	1.2	-4.3	-9.6	7.1	-5.4
COC(=O)c1cc(-c2ccc(Br)cc2)c2c(=O)n(C)c(=O)n(C)c2n1	-5.4	14.7	11.7	7.7	11.7	-11.6
O=C(C(O)c1ccccc1)N1CCN(S(=O)(=O)c2ccc(C(F)(F)F)cc2)CC1 (stereo unspecified)	5.2	·	·	·	·	·
CCCCNc1c(-c2ccc(OC)c(Sc3ccc(OC)cc3)c2)nc2ccccn12	-225.6	93.3*	?	13.3	21.4	-6.5
Cc1cc(N2C(=O)C=CC2=O)c([N+](=O)[O-])cc1C	50.5*	105.4*	89.4*	-7.2	65.5*	-1.1
CCOc1ccc(-c2cc(C(=O)N3CCN(C)CC3)c3ccccc3n2)cc1	-197.4	-167.1	-13.3	-3.7	13.4	-21.1

Compound activity as filed in PubChem.
